Consider 40 compounds from PubChem BioAssay (NCATS).

“And” between values parts separate entries of the source, which are not always exact repeats. Identical values can stand only once. A number with no mark means an inactive call. Calls follow the shape of the dose curve; as a rule, active = well fitted activation curve with a large enough effect; inconclusive = small, poorly fitted or top-dose-only effect; inactive = flat fitted curve, though single readings scatter.

Peroxisome proliferator-activated receptor alpha (Homo sapiens), sequence (Q07869 whole entry, looked up): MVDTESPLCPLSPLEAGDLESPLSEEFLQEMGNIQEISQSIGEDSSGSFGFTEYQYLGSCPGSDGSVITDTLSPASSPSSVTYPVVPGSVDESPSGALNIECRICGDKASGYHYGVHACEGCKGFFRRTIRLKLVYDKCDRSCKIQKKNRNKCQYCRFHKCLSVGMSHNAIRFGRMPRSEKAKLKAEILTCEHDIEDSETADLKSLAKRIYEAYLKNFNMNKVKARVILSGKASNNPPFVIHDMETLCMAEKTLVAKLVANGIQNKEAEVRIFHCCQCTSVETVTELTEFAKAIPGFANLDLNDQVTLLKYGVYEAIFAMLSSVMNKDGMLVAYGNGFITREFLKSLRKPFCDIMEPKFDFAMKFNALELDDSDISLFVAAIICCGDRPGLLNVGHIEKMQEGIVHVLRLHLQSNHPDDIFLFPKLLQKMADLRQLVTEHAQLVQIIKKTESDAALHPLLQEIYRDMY

The test deals with Peroxisome proliferator-activated receptor alpha (Homo sapiens) (UniProt Q07869). As to the kind of experiment: qHTS assay for small molecule agonists of the peroxisome proliferator-activated receptor alpha (PPARalpha) signaling pathway (AID 651778). Also: % of control where 0% means no effect. The following applies: PathHunter PPARalpha complementation, chemiluminescence, 6 h; active compounds read high. From the text:
National Center for Advancing Translational Sciences [NCATS]
NIH Chemical Genomics Center [NCGC]
U.S. Environmental Protection Agency [EPA]
National Institutes of Environmental Health Sciences [NIEHS]
National Toxicology Program [NTP]
The Peroxisome proliferator-activated receptors (PPARs) are lipid-activated transcription factors of the nuclear receptor superfamily with three distinct subtypes (alpha, garmma and beta/delta). All these subtypes heterodimerize with retinoid X receptor and have different physiological functions. PPARalpha is highly expressed in tissues with high rates of mitochondrial fatty acid oxidation, such as liver, heart, muscle, kidney and cells of the arterial wall. PPARalpha is a major regulator of lipid metabolism and energy homeostasis.
A cell based assay was used to identify activators of PPARalpha. The assay detects binding of a ligand to PPARalpha leading to its activation, translocation and complementation thus forming a functional enzyme capable of hydrolyzing the substrate molecule and generating chemiluminescent signal.
2,000 cells in 6 uL/well were dispensed into white wall/solid bottom 1536-well plates using a Multidrop Combi (Thermo Scientific) dispenser. After incubation 37 C and 5% CO2 overnight, 23 nL compound or DMSO only were transferred by a pin tool. The plates were incubated for 6 hr at 37 C and 5% CO2. 3 ul PathHunter detection reagent (Discoverx) was then added to each well and following 60 min incubation at room temperature, chemiluminescence was quantified on a ViewLux CCD-based plate reader.
(Quantitative high-throughput screening tests each substance at several concentrations.)
As to `O=C(O)c1cc[c]([Hg][Cl])cc1`, the max response is -9.79%.

In the case of `S=C=S`, the max response was -4.15%.

As to `ClC=C(Cl)Cl`, the max response was -8.59% and -1.74%.

For `O=Cc1ccco1`, the max response was -1.43%.

On to `C[C@H]1CCC[C@H](O)CCCCCc2cc(O)cc(O)c2C(=O)O1`, for which the max response is -2.71%.

With `C=CCN=C=S`, the max response is -1.57%.

For `O=CC=O`, the max response was -5.03%.

With `ClC(Cl)(Cl)Cl`, the max response was -1.24% and -4.01%.

On to `O=C1C2CC=CCC2C(=O)N1SC(Cl)(Cl)Cl` (stereo not given), for which the max response is -6.31% and -2.76% and -2.09%.

As to `COc1ccc2c(c1OC)C(=O)OC2C1c2cc3c(cc2CCN1C)OCO3` (stereo not given), the max response was -0.464%.

For the compound `[Cl-].[Cl-].[Hg+2]`, the max response is -13.7%.

`CC(C)Nc1ccc(Nc2ccccc2)cc1`: the max response is -3.2%.

With `O=[N+]([O-])c1ccccc1`, the max response was 0.135% and -4.33%.

Take `O=[N+]([O-])c1ccc(F)c([N+](=O)[O-])c1`: the max response was -10.2%.

For `C[C@H]1CC[C@@H]2[C@@H](C)[C@H]3[C@H](C[C@H]4[C@@H]5CC=C6CC(O[C@@H]7O[C@H](CO)[C@H](O)[C@H](O[C@@H]8O[C@H](CO)[C@@H](O)[C@H](O)[C@H]8O)[C@H]7O[C@H]7O[C@@H](C)[C@H](O)[C@@H](O)[C@H]7O)CC[C@]6(C)[C@H]5CC[C@]34C)N2C1` (stereo not given in full), the max response is -0.952%.

With `Clc1ccccc1Cl`, the max response is -2.32%.

Consider `CCCSP(=O)(OCC)SCCC`, for which the max response is 0.388%.

On to `O=c1[nH]c(=O)n(Cl)c(=O)n1Cl`, for which the max response was 3.21%.

Turning to `NNC(N)=O`, the max response was -2.31%.

With `Oc1cc(Cl)c(Cl)cc1Cl`, the max response was -3.77% and 0.0897%.

As for `N#CN`, the max response is 0.0862%.

Regarding `C[CH2][Hg][S]c1ccccc1C(=O)O`, the max response was -9.74%.

On to `O=C(NCNC(=O)NC1C(=O)NC(=O)N1CO)NC1C(=O)NC(=O)N1CO` (stereo not given), for which the max response is -1.19%.

For `O=C/C=C/c1ccccc1`, the max response was 0.173% and 5.71%.

As to `CCCCCCCCOC(=O)c1ccccc1C(=O)OCCCCCCCC`, the max response was 0.808% and 0.946%.

Consider `O=C1C=CC(=O)C=C1`, for which the max response was -5.62%.

Turning to `C[C@]12CCC(=O)C[C@@H]1CC[C@@H]1[C@@H]2CC[C@]2(C)[C@@H](O)CC[C@@H]12`, the max response is -1.24% and 0.0043%.

Regarding `ClCC1CO1` (stereo not given), the max response was -4.69%.

In the case of `CC(C)CCON=O`, the max response is -0.247%.

For `[O]=[Cr](=[O])([OH])[O][Cr](=[O])(=[O])[OH]`, the max response is -2.4% and -2.51% and -6.59%.

Consider `COC1=CC(=O)O[C@@H](/C=C/c2ccccc2)C1`, for which the max response is -0.906%.

Turning to `[O]=[Cd]`, the max response was -1.92%.

As for `CCCCCl`, the max response was -3.81%.

As for `CC[C@H](C)[C@H]1O[C@]2(C=C[C@@H]1C)C[C@@H]1C[C@@H](C/C=C(\C)[C@@H](O[C@H]3C[C@H](OC)[C@@H](O[C@H]4C[C@H](OC)[C@@H](O)[C@H](C)O4)[C@H](C)O3)[C@@H](C)/C=C/C=C3\CO[C@@H]4[C@H](O)C(C)=C[C@@H](C(=O)O1)[C@]34O)O2`, the max response is 7.18%.

Turning to `O=[N+]([O-])C(Br)(CO)CO`, the max response is 0.217%.

As to `COCC(C)N(C(=O)CCl)c1c(C)csc1C` (stereo not given), the max response is -3.83%.

In the case of `CCOC(=O)c1ccccc1C(=O)OCC`, the max response was 0.572% and -3.94% and -0.67%.

For the compound `C#CCN1CC(=O)N(COC(=O)C2C(C=C(C)C)C2(C)C)C1=O` (stereo not given), the max response is 0.547%.

Take `CC(C)(C)c1cc(O)ccc1O`: the max response is -2.46% and -4.08% and -1.53%.

Take `ClC1C(Cl)C(Cl)C(Cl)C(Cl)C1Cl` (stereo not given): the max response is 1.56% [middle of 4 runs].
